In PubChem BioAssay one finds differentiation response data, which are given here for six compounds.

Activity calls are given as the source filed them.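 Rule for the calls: active = differentiation response of at least 50%, scaled between solvent and reference control, from cells with both markers; inactive = the rest.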

A short description of the assay: promoters of myeloid differentiation in arrested cells, primary screen, cell-based, GFP/MAC1 double positive, flow cytometry, validation set (AID 588685).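 Note: compound exposure lasts four days before antibody staining and flow analysis; 0% = DMSO wells and 100% = 5 µM fulvestrant positive control.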 To be noted: ER-HoxA9 marrow cells, hits give high values, normalized: vehicle 0, fulvestrant 100.
On to `O=C(N/N=C/c1ccc([N+](=O)[O-])o1)c1ccc(O)cc1`, for which the differentiation response was 14.7% (inactive). As for `CC(=O)N1CCn2c3c(c4cc(C)ccc42)CCCC31` (stereo unspecified), the figure is -4% (inactive); as for `Cc1ccc(CN2CCN(CCCc3ccccc3)CC2CCO)cc1` (stereo unspecified), 10% (inactive); as for `CCC(C(=O)Nc1ccc2c(c1)OCCO2)c1ccccc1` (stereo unspecified), -10.4% (inactive). As for `CN(C)CCC=C1c2ccccc2CCc2ccccc21`, the differentiation response was -24.8% (inactive).

Turning to `CN(C)c1ccc(CNCCC(Cc2ccccc2)c2ccco2)cc1` (stereo unspecified), the differentiation response was -5.68% (inactive).
